Assay outcomes as filed in PubChem.
Only some compounds are listed: those with a hit (about 19% of all), similar ones and a draw of the others.
TDP1 cell CPT – growth inhibition of DT40 Tdp1-/-;hTDP1 cells with camptothecin (screen for TDP1 inhibitors) | Potency, µM (doses to about 46.2 µM), for inactives: at the top dose activity change, negative = growth inhibition, usual class: inhibitors | actives 12% (n = 420,000) | chicken DT40 Tdp1-/-;hTDP1 cells + 20 nM CPT, ATP luminescence, 48 h; note: nearly all actives have a fitted effect of over 55% in size
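Cell growth measured by CellTiter-Glo luminescence after a minimum 48 h, 37 C compound exposure with 20 nM CPT in Tdp1-knockout DT40 cells stably expressing hTDP1, seeded 400/well; qHTS titration format.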
TDP1 block – blocks human tyrosyl-DNA phosphodiesterase 1; recombinant TDP1, AlphaScreen DNA substrate cleavage; Q9NUW8; AID 485290; actives 0.28% (n = 350,000); Potency, µM (highest dose often 130 µM), without a hit: at the highest dose activity change, negative = inhibition, actives largely listed as inhibitors; note: nearly all actives have a fitted effect of over 40% in size
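Signal: AlphaScreen proximity between streptavidin donor and anti-FITC acceptor beads on intact substrate. Reaction: Tdp1 1 nM, substrate 15 nM final, 5 min RT after 15 min compound preincubation.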
RORgamma inh – ROR gamma (mouse) transcription inhibition; AID 2551; P51450; Drosophila S2 Gal4-RORgamma UAS-luciferase reporter, 20 h; actives 5.4% (n = 310,000); Potency, µM (top dose mostly 53.6 µM), for the others: top-dose activity change, negative = inhibition, actives largely listed as inhibitors; note: nearly all actives have a fitted effect of over 60% in size
Target sequence (P51450 whole entry, looked up, the tested form may be a part): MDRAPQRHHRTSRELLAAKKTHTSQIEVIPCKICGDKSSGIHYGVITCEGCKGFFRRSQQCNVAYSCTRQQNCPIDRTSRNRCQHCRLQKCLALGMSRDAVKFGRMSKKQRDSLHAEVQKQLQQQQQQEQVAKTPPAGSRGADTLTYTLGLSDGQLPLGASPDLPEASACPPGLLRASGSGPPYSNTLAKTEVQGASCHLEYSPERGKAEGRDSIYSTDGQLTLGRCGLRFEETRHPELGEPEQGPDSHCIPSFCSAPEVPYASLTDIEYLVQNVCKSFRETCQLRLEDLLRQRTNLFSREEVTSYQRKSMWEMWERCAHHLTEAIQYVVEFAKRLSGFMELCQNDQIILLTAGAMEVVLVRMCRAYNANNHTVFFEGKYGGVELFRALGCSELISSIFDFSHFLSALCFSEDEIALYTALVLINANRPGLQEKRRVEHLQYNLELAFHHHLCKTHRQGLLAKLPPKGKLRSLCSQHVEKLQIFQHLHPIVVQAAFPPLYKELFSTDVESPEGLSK
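Drosophila Schneider cells stably carrying a metallothionein-driven Gal4 DBD–ROR gamma fusion and a UAS-Photinus luciferase reporter were exposed to compound for 1 hr, then induced with copper sulfate (700 uM final) for 20 hr at ambient temperature before luminescence reading.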
TDP1 cell noCPT – qHTS for Inhibitors of human tyrosyl-DNA phosphodiesterase 1 (TDP1): qHTS in cells in absence of CPT | DT40 Tdp1-/- hTDP1 cells, no CPT, ATP luminescence, 48 h | actives 15% (n = 420,000) | Potency, µM (doses to about 46.2 µM), for the others: at the highest dose activity change, negative = growth inhibition, actives largely listed as inhibitors; note: nearly all actives have a fitted effect of over 55% in size
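Chicken DT40 Tdp1-/- cells stably complemented with human TDP1 were seeded at 400 cells/well with DMSO in place of 20 nM camptothecin. After compound pinning, cells grew at least 48 hr at 37 °C; viability read by CellTiter-Glo luminescence.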
VP16 counter – Gal4-VP16 reporter inhibition counter-screen. Potency, µM (doses to about 53.6 µM), for inactives: at the top dose activity, negative = inhibition, actives largely listed as inhibitors. actives 3.5% (n = 310,000). Drosophila S2 Gal4-VP16 UAS-luciferase, luminescence, 20 h;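 note: Gal4-VP16 expression switched on by copper sulfate through the metallothionein promoter; nearly all actives have a fitted effect of over 50% in size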
Starred values were filed as active, the others as inactive; ? = inconclusive; . = no result shown; ! = not confirmed by another sample; [ ] = another dose, or the depositor's remark. Calls come from the whole dose curve; as a rule, active = well fitted curve in the direction sought with a large enough effect; inconclusive = small, poorly fitted or top-dose-only effect, or another doubt; inactive = no such curve, though single readings can be large; an effect the other way counts as inactive or inconclusive. % is set by controls: 0 for no effect and ±100 for the full control effect; potency is the fitted concentration of half-maximal effect.

SMILES | TDP1 cell CPT | TDP1 block | RORgamma inh | TDP1 cell noCPT | VP16 counter
COc1cc2c(cc1OC)[C@@H]1C(=O)c3ccc4c(c3OC1CO2)CC(C(C)C)O4 (some centres undefined) | 0.065µM* | 19%[56.1 µM] | 0.1µM* | 0.082µM* | 8.9µM*
COc1cccc(C(c2nnnn2Cc2ccccc2)N2CCC(n3c(=O)[nH]c4ccccc43)CC2)c1OC (centres undefined) | 2.6µM* | . | . | 3.3µM* | .
Cc1ccccc1C(=O)Nc1ccc(C(=O)OCc2cc(=O)n3nc(C4CC4)sc3n2)cc1 | 21µM* | -1% | . | ? | .
Cc1cc(C)cc(Oc2nc3ccccn3c(=O)c2/C=C(\C#N)c2nc3ccccc3s2)c1 | ? | 3% | . | 9.2µM* | .
O=C1NCN(c2ccccc2)C12CCN(C(c1nnnn1-c1ccc3c(c1)OCCO3)C1CC1)CC2 (centres undefined) | 23µM* | . | . | 13µM* | .
Cc1cccc(NP(=O)(Oc2ccccc2F)Oc2ccccc2F)c1C | 5% | -8% | 14% | ? | -8%
O=C(c1ccc2c3c(cccc13)CC2)C1CCCN(CC2CC2)C1 (centres undefined) | 18µM* | 0% | ? | 23µM* | -21%
O=c1[nH]c(=S)[nH]c(O)c1N=Nc1ccc2c(c1)OCO2 | ? | -13% | 13% | -3% | ?
Cc1ccsc1C(=O)C1CCCN(Cc2ccccc2O)C1 (centres undefined) | -21% | -1% | 4% | ? | 4%
CC(C)COP(=O)(c1ccc(N(C)C)cc1)C(Nc1ccccc1)c1ccccc1 (centres undefined) | ? | 8% | 80% | 29µM* | ?
O=c1c2ccccc2nc(-c2ccccc2Cl)n1-c1ccc(O)cc1 | -10% | . | 9% | ? | -8%
CC=C(C)C(=O)O[C@H]1C(C)=C2[C@@H]3OC(=O)[C@@](C)(O)[C@@]3(O)[C@@H](OC(=O)CCC)C[C@](C)(OC(C)=O)[C@@H]2[C@@H]1OC(=O)CCCCCCC | 0.21µM* | 13% | . | 0.12µM* | .
C=CCn1c(O)c(C(=O)CCCCCC)c(=O)[nH]c1=O | 12µM* | 3% | 0% | 8.2µM* | -12%
COC(=O)C1=C(c2ccc(S(C)(=O)=O)cc2)C[C@@H]2CC[C@H]1N2C(=O)NC1CCCCC1 | -18% | . | . | -25% | .
CC(C1OC(C)(C)C(O)C1O)C1CC[C@@]2(C)C3=CCC4C(C)(C)C(=O)CC[C@]4(C)C3CC[C@@]12C (some centres undefined) | ? | 13%[56.1 µM] | -17% | ? | -10%
COCCNC(=O)c1c(N)n(Cc2ccco2)c2nc3ccccc3nc12 | ? | -10% | ? | ? | 1%
Brc1ccccc1CNCCc1ccc2c(c1)OCO2 | ? | . | -42% | ? | -7%
COc1ccc(-n2c(/C=C3\C(=O)Nc4ccccc43)nc3ccccc3c2=O)cc1 | ? | 5% | -1% | ? | 1%
COc1cc2c3cc1Oc1cc(ccc1O)C[C@@H]1c4c(cc(OC)c(O)c4Oc4cccc(c4)C[C@@H]3N(C)CC2)CC[N+]1(C)C | 4% | . | . | 1% | .
Cc1ccccc1C(=O)Nc1ccc2nc(SCC(=O)N(C)c3ccccc3)sc2c1 | ? | 2% | . | 15µM* | .
Cc1ccccc1C1=NCC(=O)N(CC(=O)N2CCCCC2)c2sc(C)c(C)c21 | -9% | 6% | 21% | ? | -2%
O=S(=O)(NCC(c1cccnc1)N1CCN(c2ccc(F)cc2)CC1)c1ccccc1 (centres undefined) | 12µM* | . | . | 21µM* | .
COc1cc(OC)cc(C(=O)NC(=S)N2C[C@H]3C[C@H](C2)c2cccc(=O)n2C3)c1 | 2% | . | 11µM* | -10% | -7%
COc1ccc(C(CC(=O)Nc2ccccn2)N2Cc3ccccc3C2=O)cc1 (centres undefined) | -25% | . | 31% | ? | 30%
CN1CCN(c2ccc(NC(=O)C(C)(C)C)cc2)CC1 | -3% | -2% | 12% | -1% | 0%
SMILES | TDP1 cell CPT | TDP1 block | RORgamma inh | TDP1 cell noCPT | VP16 counter
CCOP(=O)(OCC)/C(=N/OC(=O)c1ccccc1C)C(N)=O | ? | 0% | -4% | 13µM* | ?
CCC(C)NC(=O)c1c(N)n(Cc2ccc3c(c2)OCO3)c2nc3ccccc3nc12 (centres undefined) | ? | . | ? | 26µM* | -23%
O=C(NC(=S)N1C[C@H]2C[C@H](C1)c1cccc(=O)n1C2)c1ccc(Cl)cc1 | 1% | . | 4.5µM* | -14% | ?
O=C(Nc1ccc2c(c1)OCCO2)c1cccn(Cc2cccc([N+](=O)[O-])c2)c1=O | ? | 10% | . | 13µM* | .
COc1ccccc1CN1CCN(C(=O)COc2cccc(C)c2)CC1 | ? | -5% | 1% | 21µM*! | 16%
Cc1ccc(S(=O)(=O)N2CCCC(C(=O)N3CCC4(CC3)OCCO4)C2)cc1 (centres undefined) | ? | -8% | 19% | ? | -9%
Cc1ccc(NC(=O)c2cnc3sc(N4CCOCC4)nn3c2=O)cc1N(C)C | 15µM* | -3% | . | 21µM* | .
O=c1c2ccccc2nc(-c2cccs2)n1-c1cnccn1 | 7% | 7% | 23% | -7% | 2%
C=C1CC2C(CC[C@]3(C)C(=O)CCC23)[C@]2(C)C=CC(=O)C=C12 (some centres undefined) | . | 9% | -1% | . | -3%
COc1ccc(OCCn2c(NC(=O)c3ccc(OC)cc3)nc3ccccc32)cc1 | 18µM* | 10% | . | 16µM* | .
O=P(C(Cl)Cl)(N1CCOCC1)N1CCOCC1 | -1% | 0% | 0% | -9% | 1%
Cc1nc2ccccc2c(=O)n1-c1cc([N+](=O)[O-])cc([N+](=O)[O-])c1 | ? | . | 1.1µM* | ? | -24%
Cc1cccc2sc(NC(=O)c3cccn(Cc4ccccc4)c3=O)nc12 | ? | 3% | . | 13µM* | .
O=C(Nc1cc[c]([Sb](=[O])([OH])[OH])cc1)c1ccccc1 | -10% | . | . | -19% | .
